Measurements: PubChem BioAssay (EPA / NIEHS)
More than one record can exist for a structure, and the calls need not agree. The source made the active and inactive calls. Rule for the calls: active = hit-call score of the fitted dose curve at least 0.9, where 1 is the maximum; inactive = score below 0.9.

How the values were obtained:
[1] = CCTE_Shafer_MEA_dev_mutual_information_norm: CCTE's Neural Network Formation Assay for Mutual Information Normalization, Shafer Lab (AID 2284091)
Procedure, shortened: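 Shared information across electrodes, tracked on days 5, 7, 9 and 12 of network development and collapsed as trapezoidal area under the curve. Rat cortical cultures were treated continuously from plating, with treatment renewed at feeds on DIV 5 and 9; DMSO baseline, negative-direction fit.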

[2] = CCTE_Shafer_MEA_dev_correlation_coefficient_mean: CCTE's Neural Network Formation Assay for Mean Correlation Coefficient, Shafer Lab (AID 2284093)
Procedure, shortened: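 Read-out: well-mean correlation coefficient of spike trains between electrode pairs, collapsed over four recording days as trapezoidal area-under-the-curve. Developing rat cortical neuron networks grown on MEAs received test chemical continuously from plating.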

[3] = BSK_BT_PBMCCytotoxicity: PBMC Cytotoxicity Assessment in the BioMAP Diversity Plus: BT Assay (AID 2284225); details: primary human B cells with PBMC;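 note: PBMC viability measured by Alamar Blue dye reduction fluorescence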
Procedure, shortened: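 Viability by Alamar Blue reduction (6 h, ex/em 546/580 nm) after 90 h culture of SEB/TSST-1-activated PBMC (20 ng/mL each) given compound 1 h before activation. DMSO served as baseline for curve fitting.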

[4] = read-out: Secreted IgG (sIgG), gene 3500; test: BSK_BT_sIgG: BioMAP Diversity Plus: BT Assay for Secreted IgG (sIgG) Biomarker Activity (AID 2284226); details: primary human B cells with PBMC
Procedure, shortened: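 ELISA quantitation of secreted IgG from human B cells co-cultured with PBMC, sampled 24 h post-dosing. Values fitted relative to DMSO vehicle as baseline, positive fitting direction.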

[5] = BSK_BT_Bcell_Proliferation: Viability Assessment in the BioMAP Diversity Plus: BT Assay for B cell Proliferation (AID 2284227); details: primary human B cells with PBMC
Procedure, shortened: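 SRB-based protein staining (0.1% SRB after 10% TCA fixation, 560 nm) quantifies proliferation in human B cells co-cultured with PBMC, 72 h post-dosing, with signal gain scored relative to DMSO negative control.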

[6] = read-out: Interleukin 17A (IL17A), IL17A (gene 3605); test: BSK_BT_xIL17A: BioMAP Diversity Plus: BT Assay for Interleukin 17A (IL17A) Biomarker Activity (AID 2284229); details: primary human B cells with PBMC
Procedure, shortened: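 B cells co-cultured with PBMC were exposed to test chemicals, and secreted IL-17A was quantified 24 h after dosing by Luminex xMAP bead immunoassay. Activity was fitted in the gain direction against DMSO as baseline.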

[7] = read-out: Tumor necrosis factor (Homo sapiens) (UniProt P01375); test: BSK_BT_xTNFa: BioMAP Diversity Plus: BT Assay for Tumor necrosis factor alpha (TNF-alpha) Biomarker Activity (AID 2284230); details: primary human B cells with PBMC
Procedure, shortened: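 Compounds were added to a B cell plus PBMC co-culture, and after 24 h secreted TNF-alpha was quantified with Luminex xMAP technology, with responses fitted upward from the DMSO control.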

[8] = read-out: Vascular cell adhesion molecule 1 (VCAM1), VCAM1 (gene 7412); test: BSK_MyoF_VCAM1: BioMAP Diversity Plus: MyoF Assay for Vascular cell adhesion molecule 1 (VCAM1) Biomarker Activity (AID 2284231); details: primary human lung fibroblasts
Procedure, shortened: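 Primary human lung fibroblasts were dosed with test chemical for 24 h, then cell-surface VCAM-1 was measured by ELISA. Activity was fitted in the positive direction against DMSO as negative control and baseline.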

[9] = read-out: Collagen I, COL1A1 (gene 1277); test: BSK_MyoF_CollagenI: BioMAP Diversity Plus: MyoF Assay for Collagen I Biomarker Activity (AID 2284238); details: primary human lung fibroblasts
Procedure, shortened: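 Human lung fibroblasts were exposed to test chemical for 24 h, then Collagen I was quantified by ELISA. Activity was fitted in the increasing direction against DMSO as the negative control and baseline.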

[10] = read-out: Collagen III, COL3A1 (gene 1281); test: BSK_MyoF_CollagenIII: BioMAP Diversity Plus: MyoF Assay for Collagen III Biomarker Activity (AID 2284239); details: primary human lung fibroblasts
Procedure, shortened: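 Human lung fibroblasts were dosed with chemicals and, 24 hours later, collagen III was measured by ELISA. Activity was fitted in the positive direction against the DMSO negative-control baseline.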

[11] = read-out: Interleukin 17F (IL17F), IL17F (gene 112744); test: BSK_BT_xIL17F: BioMAP Diversity Plus: BT Assay for Interleukin 17F (IL17F) Biomarker Activity (AID 2284243); details: primary human B cells with PBMC
Procedure, shortened: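 B cell/PBMC co-culture (human primary), 24 h compound exposure; sIL-17F by Luminex xMAP; gain-of-signal fit vs DMSO baseline.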

[12] = read-out: Actin alpha 1 (ACTA1), ACTA1 (gene 58); test: BSK_MyoF_ACTA1: BioMAP Diversity Plus: MyoF Assay for Actin alpha 1 (ACTA1) Biomarker Activity (AID 2284244); details: primary human lung fibroblasts
Procedure, shortened: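 alpha-SMA levels read by ELISA against DMSO baseline, 24 h post-dose, in primary human lung fibroblasts. Parallel cultures stained with 0.1% SRB after 10% TCA fixation (560 nm) to flag overt cytotoxicity.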

[13] = read-out: Interleukin 2 (IL2), IL2 (gene 3558); test: BSK_BT_xIL2: BioMAP Diversity Plus: BT Assay for Interleukin 2 (IL2) Biomarker Activity (AID 2284245); details: primary human B cells with PBMC
Procedure, shortened: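 Secreted IL-2 was read by Luminex xMAP from B cells co-cultured with PBMC (human primary) 24 h post-dosing; activity was analysed as gain of signal relative to DMSO vehicle.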

[14] = read-out: Basic fibroblast growth factor (bFGF), FGF2 (gene 2247); test: BSK_MyoF_bFGF: BioMAP Diversity Plus: MyoF Assay for Basic fibroblast growth factor (bFGF) Biomarker Activity (AID 2284246); details: primary human lung fibroblasts
Procedure, shortened: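 bFGF was measured by ELISA in primary human lung fibroblasts 24 h after chemical addition. Signal was analysed as positive-direction change relative to DMSO baseline.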

[15] = read-out: Collagen IV, COL4A1 (gene 1282); test: BSK_MyoF_CollagenIV: BioMAP Diversity Plus: MyoF Assay for Collagen IV Biomarker Activity (AID 2284247); details: primary human lung fibroblasts
Procedure, shortened: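 Collagen IV quantified by ELISA in human lung fibroblast cultures 24 h after chemical treatment, with DMSO as baseline. Parallel SRB staining (0.1% SRB after TCA fixation, 560 nm) flags overt cytotoxicity.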

[16] = read-out: Monokine induced gamma interferon (MIG), CXCL9 (gene 4283); test: BSK_KF3CT_MIG: BioMAP Diversity Plus: KF3CT Assay for Monokine induced gamma interferon (MIG) Biomarker Activity (AID 2284248); details: primary human keratinocytes with fibroblasts
Procedure, shortened: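 Human keratinocyte plus foreskin fibroblast primary co-culture dosed with test chemical for 24 h; MIG level measured by ELISA and fitted in the positive direction against DMSO as baseline.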

[17] = read-out: Interleukin 6 (IL6), IL6 (gene 3569); test: BSK_BT_xIL6: BioMAP Diversity Plus: BT Assay for Interleukin 6 (IL6) Biomarker Activity (AID 2284228); details: primary human B cells with PBMC
Procedure, shortened: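 Human B cell plus PBMC co-culture exposed to test chemical for 24 h; secreted IL-6 quantified by Luminex xMAP bead assay. Activity fitted in the positive direction against DMSO as negative control and baseline.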

Measured: AC50

Chain of Tumor necrosis factor (Homo sapiens) (P01375 whole entry, looked up): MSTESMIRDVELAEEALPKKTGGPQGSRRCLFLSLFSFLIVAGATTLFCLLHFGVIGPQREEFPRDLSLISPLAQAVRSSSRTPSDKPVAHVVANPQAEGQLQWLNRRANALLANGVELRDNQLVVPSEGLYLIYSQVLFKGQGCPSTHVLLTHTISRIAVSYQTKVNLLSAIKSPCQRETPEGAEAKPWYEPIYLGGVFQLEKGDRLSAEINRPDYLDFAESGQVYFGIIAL

OCC(O)CC(F)(F)C(F)(F)C(F)(F)C(F)(F)F (stereo unspecified)
active: [7] 0.153 µM
inactive: [1] | [2] | [3] | [4] | [5] | [6] | [7] | [8] | [9] | [10] | [11] | [12] | [13] | [14] | [15] | [16]

O=C(O)C(F)(F)OC(F)(F)C(F)(F)OC(F)(F)C(F)(F)OC(F)(F)F
inactive: [3] | [4] | [5] | [6] | [7] | [8] | [9] | [10] | [11] | [12] | [13] | [14] | [15] | [16]
active: [3] 14.8 µM

CCN(CC)c1ccc(C=O)cc1
inactive: [3] | [4] | [5] | [6] | [7] | [8] | [9] | [10] | [11] | [12] | [13] | [14]

O=C(O)C(F)(F)C(F)(F)C(F)(F)C(=O)O
inactive: [3] | [4] | [5] | [17] | [6] | [7] | [8] | [9] | [10] | [11] | [12] | [13] | [14] | [16]

Cc1ccc(S(=O)(=O)C(I)I)cc1
active: [3] 4.06 µM | [4] 2.03 µM | [5] 2.97 µM | [6] 2.36 µM | [7] 4.64 µM | [8] 7.94 µM | [9] 8.3 µM | [10] 10.5 µM | [11] 2.77 µM | [12] 7.35 µM | [13] 4.47 µM | [14] 12.5 µM

NCC(F)(F)C(F)(F)C(F)(F)C(F)(F)C(F)(F)C(F)(F)C(F)(F)C(F)(F)F
inactive: [3] | [4] | [5] | [6] | [7] | [8] | [9] | [10] | [11] | [12] | [13] | [14] | [15] | [16]

CC(C)(C)c1cc(CCC(=O)NCCCCCCNC(=O)CCc2cc(C(C)(C)C)c(O)c(C(C)(C)C)c2)cc(C(C)(C)C)c1O
active: [4] 1.98 µM | [11] 5.33 µM | [13] 1.36 µM
inactive: [3] | [5] | [6] | [7] | [8] | [9] | [10] | [12] | [14]
